# This is a sample that favours compounds with a hit; in the whole collection about 11% have one here.
# Luciferase inh = Photinus pyralis luciferase inhibition | P08659 | purified P. pyralis luciferase, luminescence, biochemical | Potency, µM (doses to about 115 µM), usual class: inhibitors | 76,000 compounds, 2.5% hits | AID 1347043; note: nearly all actives have a fitted effect of over 65% in size
#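 Purified 10nM P. pyralis luciferase with 10uM D-luciferin and 10uM ATP in 50mM Tris acetate pH 7.5, 10mM Mg acetate, 0.01% Tween-20, 0.05% BSA. qHTS titration; luminescence read by CCD imager.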
# 3T3 cytotox = NIH 3T3 cell cytotoxicity; Potency, µM (titrated, usually from 96.7 µM), for the others: at the highest dose activity change, negative = cytotoxicity, hits mostly inhibitors; NIH 3T3 viability, CellTiter-Glo ATP luminescence, 48-72 h; 94,000 compounds, 4.3% hits; note: nearly all actives have a fitted effect of over 55% in size
#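 Cells were seeded at 400 per well, treated with pin-transferred compound, and kept 48 or 72 hr at 37 °C before CellTiter-Glo addition and luminescence imaging of cellular ATP.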
# HEK293 tox = cytotoxic compounds in HEK 293 cells. HEK 293 viability, ATP luminescence (CellTiter-Glo), 48-72 h. Potency, µM (doses to about 115 µM), without a hit: at the highest dose activity change, negative = cytotoxicity, usual class: inhibitors. 94,000 compounds, 6.6% hits. AID 1345083; note: nearly all actives have a fitted effect of over 60% in size
#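 Luminescence from cellular ATP, measured with CellTiter-Glo, indicates HEK 293 viability. Cells plated at 250 cells/well are treated with compound for 48 or 72 hr at 37 degree Celsius before reagent addition.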
# NPR1 antag = antagonists of human natriuretic peptide receptor Npr1 | P16066 | 76,000 compounds, 1.6% hits | HEK293 hNpr1 GloSensor cGMP, ANP-stimulated luminescence | Potency, µM (titrated, usually from 46.3 µM), without a hit: top-dose activity change, negative = inhibition, hits mostly inhibitors; calls by dose curve; note: nearly all actives have a fitted effect of over 60% in size
#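 HEK293 cells stably expressing human Npr1 and cGMP GloSensor pGS-40F, loaded 2 h with 2% GloSensor reagent, given compound 30 min at room temperature. Luminescence read before and 20 min after 0.1 nM hNppA.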
# * = called active by the depositor; i = inactive; ? = inconclusive; / = not tested or not shown; [ ] = another dose, or the depositor's remark. Unless noted, calls come from the whole dose curve; as a rule, active = well fitted curve in the direction sought with a large enough effect; inconclusive = small, poorly fitted or top-dose-only effect, or another doubt; inactive = no such curve, though single readings can be large; an effect the other way counts as inactive or inconclusive. % is set by controls: 0 for no effect and ±100 for the full control effect; potency is the fitted concentration of half-maximal effect.
SMILES,Luciferase inh,3T3 cytotox,HEK293 tox,NPR1 antag
c1csc(CN2Cc3[nH]cnc3C[C@H]2c2nc(-c3ccc4ccccc4c3)no2)c1,i,?,50µM*,-24%[70.6 µM]
CN(C)c1ncnc2sc3c(c12)CCN(S(=O)(=O)c1ccccc1)C3,i,?,?,0%
COCCN1CCCCCC(O)c2cc(C(=O)NCCc3c[nH]c4ccccc34)ccc21 (centres undefined),?,?,?,-23%
CC1(COc2ccc(-c3nc(COc4ccccc4)no3)cn2)CCCNC1 (centres undefined),35µM*,?,?,?
Cc1ccccc1NC(=O)c1cnc2c(c1)N(C(=O)Cc1ccc(C(C)C)cc1)CCC2,i,89µM*,100µM*,?
Cc1cccc(C(=O)N2CCC3(CC2)CCC(O)(CN(C)C)CC3)c1,/,-23%,-15%,/
CCOc1ccc(NC(=O)Cn2c(=O)n(-c3ccccc3)c(=O)c3c2cc(C)n3C)cc1,i,i,-6%,-1%
CC(C)c1ccc(CN2CCc3ncc(C(=O)NCCN4CCNC4=O)n3CC2)cc1,i,-32%[138 µM],?,-6%[70.6 µM]
O=C(NCC1CCCO1)C1CCN(C(=O)c2ncn3c2COC(c2ccc(F)cc2)C3)CC1 (centres undefined),40µM*,-32%,-2%,0%
COc1ccccc1-c1cccc(C(=O)N2CCN(C(=O)c3cccc(Cl)c3)CC2)c1,/,?,40µM*,/
O=C(C1CCCN1C(=O)Nc1ccc(Cl)cc1)N1CCC(N2CCCC2=O)CC1 (centres undefined),/,-11%,i,/
O=C(c1ccncc1)N1CC(N(Cc2ccncc2)CC2CC2)C1,/,?,-8%,/
CC#CCn1cc2c3c(cccc31)[C@H](CC(C)C)N[C@H](C(=O)NC(C)C)C2,i,71µM*,50µM*,-2%[70.6 µM]
CCC(c1cccnc1)N(C)C(=O)c1cc(COc2ccccc2)[nH]n1 (centres undefined),i,-15%,79µM*,-1%
C[C@@H]1C(=O)O[C@H]2[C@H]1CC[C@@]1(C)Cc3sc(NS(=O)(=O)c4ccc5c(c4)CN(C(=O)C(F)(F)F)CC5)nc3[C@@H](C)[C@H]21,i,-23%,-17%,-2%
Cc1nn(-c2ccc(F)cc2)c(Oc2ccccc2F)c1CCC(=O)N1CCCC1,i,28µM*,35µM*,-10%
O=C(c1cnn2ccccc12)N1CCC(Cc2cccc(CO)c2)C1 (centres undefined),?,?,?,7.1µM*
COc1ccccc1CN1C[C@@H](CO)[C@H](c2ccncc2)C1,i,-21%,-7%,2%
O=C(Nc1ccc([C@@H](O)[C@H]2COCC(=O)N2Cc2ccc(C(F)(F)F)cc2)cc1)C1CCCC1,i,?,?,-6%
CCN1c2cc(C(=O)NCc3ccc(OC)c(OC)c3)ccc2C(=O)N2CCCCCC21 (centres undefined),i,?,45µM*,-10%
CN1CCN(c2cc(=O)c3ccnc(Nc4ccccn4)c3o2)CC1,i,?,-6%[172 µM],1%[70.6 µM]
COCc1ccc2c(c1)c(OC(C)(C)C(N)=O)nn2Cc1cccc(OC)c1,i,?,?,6%[70.6 µM]
COc1ccc(CN2CCNc3cc(-c4ccccc4)ncc3C2)cc1,?,?,50µM*,-20%[70.6 µM]
COc1ccc(-c2onc(C)c2C(=O)NC2CCCc3ccccc32)cc1 (centres undefined),28µM*,?,?,-5%
CCc1ccccc1OCCN(C)Cc1ncc[nH]1,i,-17%,-16%,2%
SMILES,Luciferase inh,3T3 cytotox,HEK293 tox,NPR1 antag
COCCN(C)C(=O)C(C)(C)Oc1nn(Cc2cccc(Cl)c2)c2ccccc12,i,79µM*,89µM*,-22%[70.6 µM]
COc1ccc(-c2noc([C@@H]3C[C@H](NCc4ccc(S(C)(=O)=O)cc4)CN3C)n2)cc1,45µM*,-29%,?,?
CCOc1ccccc1NC(=O)N1CCCCCCNC(=O)[C@@H]2CCCC[C@@H]21,i,-23%,?,1%
COc1cccc(C(=O)N2CCCC2C(=O)N2CCC(N3CCOCC3=O)CC2)c1 (centres undefined),/,-2%,i,/
COc1cccc(C(=O)N2CCC3(CC2)N(c2ccccc2)C(=O)CS3(=O)=O)c1,/,3%,i,/
O=C(c1ccsc1)N1CCC2(CC1)NC(=O)N(Cc1cccc(Cl)c1)C2=O,i,28µM*,?,?
O=C(Nc1ccccc1)N1CCC2(CC1)SCC(=O)N2c1ccc(Cl)cc1,22µM*,?,?,-4%
O=C(c1ccc(F)cc1)N1CCC(Cc2nc(C3CCOCC3)no2)CC1,i,?,?,?
Fc1ccc(CNC[C@H]2Cn3cc(-c4ccccc4)nc3CO2)cc1,i,?,?,-10%[70.6 µM]
COc1ccc(CCc2nc3nccc(-c4ccc(OC)c(OC)c4)n3n2)cc1,?,?,35µM*,2%
CCOC(=O)C1(Cc2ccccc2C(F)(F)F)CCN(Cc2ccccn2)CC1,i,?,40µM*,-1%
Cc1nn(-c2cccc(Br)c2)c(C)c1[C@@H]1C=C[C@@H](NC(=O)c2cccs2)C1,?,?,?,-1%
CCCc1cnc(C)nc1N1CCN(Cc2ccccc2F)C(CCO)C1 (centres undefined),i,-27%,?,6%
CCc1nn(-c2ccccc2)c(Oc2ccc(C)cc2)c1CCC(=O)N1CCSCC1,i,?,40µM*,-4%
CCN(CC)C(=O)C1CCC(c2nc3ncccc3o2)CC1 (centres undefined),/,-17%[138 µM],-23%[172 µM],/
COc1cccc(C(=O)NCCNC(=O)c2ccc(-c3cncnc3)cc2)c1,/,-23%,?,/
CN(Cc1cnccn1)C(=O)c1csc2nc(-c3cccc(C(F)(F)F)c3)cn12,?,?,?,16%
O=[S+]([O-])(Nc1cccnc1)c1ccc2c(c1)OCCN(Cc1ccncc1F)C2,i,35µM*,-18%[172 µM],0%[70.6 µM]
O=C(Nc1cccc(C(F)(F)F)c1)c1nc2c(o1)CCN(Cc1cccc(F)c1)CC2,?,?,50µM*,?
O=C(C1CCCN(Cc2cccc(-c3cccs3)c2)C1)N1CCOCC1 (centres undefined),/,-24%,?,/
O=C1NCCCCCCN(Cc2ccc(C(F)(F)F)cc2)[C@H]2CCC[C@@H]12,i,?,40µM*,-23%
Cc1nc(-c2ccc(F)cc2)n(Cc2cccc(C(F)(F)F)c2)c(=O)c1CCO,i,?,45µM*,-7%
O=c1cc(-c2ccncc2)oc2c(-c3cccc(CO)c3)nccc12,i,45µM*,-26%[172 µM],5%[70.6 µM]
O=C1COc2ccc(-c3ccsc3)nc2CN1Cc1ccccc1,i,?,100µM*,-25%[70.6 µM]
CCn1nccc1C(=O)N1CCC(c2noc(COc3ccc(F)cc3)n2)C1 (centres undefined),i,?,45µM*,-28%
COc1ccccc1-c1cccc(CN2CCCC(C(=O)N3CCN(C(C)=O)CC3)C2)c1 (centres undefined),/,-32%,?,/
Cc1noc(C)c1Cn1cc2c3c(cccc31)[C@H](CC(C)C)N[C@H](C(=O)NCC1CC1)C2,i,?,?,5%[70.6 µM]
COc1cccc(CC(=O)N2Cc3ccccc3OC3(CCN(C)CC3)C2)c1,i,-19%,?,-4%

# Bioassay records: PubChem BioAssay, National Center for Advancing Translational Sciences (NCATS)
